Data on 40 compounds can be found in PubChem BioAssay (NCI).

The structures appear in SMILES notation. About 83,000 compounds went through this panel and 20% of them were active in at least one assay; those are over-represented in the sample as a whole.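 Single-dose data. Exposure time 48 hours. Values below 10 considered active.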 Active and inactive are the calls of the source.

The experiment relates to A498 renal. Nature of the experiment: NCI-60 one-dose screen, 48 h (100 = growth as untreated, 0 = no growth, -100 = all killed). The settings on record: 10 µM. On the procedure:
Growth inhibition of the A498 human tumor cell line is measured as a screen for anti-cancer activity. Cells are grown in 96 well plates and exposed to the test compound for 48 hours. Compounds are tested at a single concentration, which is 10^-5 M for most compounds. The reported endpoint is percent growth (GI% or GIPRCNT), where numbers from 0 - 100% represent growth inhibition, and numbers from -100% - 0 represent cell death. For example, a value of 40 represents 60% growth inhibition. A value of 0 means no net growth occurred over the course of the experiment. A value of -40 indicates 40% of cells at the beginning of the experiment died by the end of the experiment. A value of -100 means all cells are dead at the end of the experiment.
NCI-60 Human Tumor Cell Lines Screen was performed using the standard one-dose NCI protocol, which is described in more detail at https://dtp.cancer.gov/discovery_development/nci-60/default.htm.
Compounds with GIPRCNT values below 10 were considered active. Activity score was based on GIPRCNT using the following formula: […]
Score is 0 for GIPRCNT values of 100 or above, 50 for GIPRCNT values of 0, and 100 for GIPRCNT values of -100.
For `C=C[Si](OC(C)=O)(OC(C)=O)OC(C)=O`, the growth is 94.2% (inactive).
As for `CC1CCC2C(C)(C)C3CC12CC1OC13C` (stereo not given), the figure is 94% (inactive); as for `O=c1[nH][nH]c(=O)c2cc([N+](=O)[O-])ccc12`, 117% (inactive); as for `NC(=S)NN=C1CCCC1`, 85.6% (inactive).
As for `CCOC(=O)CCCS(C)(=O)=O`, the figure is 96.8% (inactive).
The value for `CNC(=S)NC(C)(C)C` was 112% (inactive); that for `O=C(O)c1ccccc1NCc1ccco1` was 99.9% (inactive); that for `C#C[C@H]1CCCCCC1O` (stereo not given in full) was 99.3% (inactive).
Take `CC1CCCCN1C(=S)Nc1ccc(S(=O)(=O)N2CCCCC2)cc1` (stereo not given): the growth is 70.9% (inactive).
In the case of `O=C(O)CSCSCC(=O)O`, the growth was 80.4% (inactive).
With `CCOC(=O)C(CCC(C)C)C(=O)OCC`, the growth is 91.3% (inactive).
The value for `Oc1ccc2c(c1)OCC1(O)Cc3cc(O)c(O)cc3C21` (stereo not given) was 99.1% (inactive); that for `Cc1cc(N)ccc1-c1ccc(N)cc1C` was 97.1% (inactive); that for `O=[N+]([O-])c1ccc(-c2ncc(-c3ccc(Br)cc3)o2)cc1` was 68.4% (inactive).
As for `CC1C(=O)c2ccccc2CC1C(=O)O` (stereo not given), the figure is 142% (inactive); as for `COC(=O)c1ccccc1N(C)C`, 79.6% (inactive).
As for `c1ccc(/C(=N\N=C(/c2ccccc2)c2cccs2)c2cccs2)cc1`, the figure is 102% (inactive).
As to `Cc1cc(C)c(N)c(S(=O)(=O)O)c1`, the growth was 142% (inactive).
With `CN(C)C(C)(C)CC(C)(C)C`, the growth is 110% (inactive).
The value for `COc1ccc(C)cc1OC` was 94.5% (inactive).
As for `CC(=O)c1cc2c(cc1F)C(C)(C)CCC2(C)C`, the figure is 92.6% (inactive); as for `CC(=O)OCC1CCCO1` (stereo not given), 101% (inactive); as for `CC(=Nc1ccccc1)C1=C(O)C(Cc2cccc(F)c2)NC1=O` (stereo not given), 0.117% (active).
As for `COc1cc(/C=C(\C#N)C(=O)c2ccccc2)ccc1OCc1ccccc1`, the figure is 87.9% (inactive).
Turning to `O=C(O)c1cc([N+](=O)[O-])ccc1Cl`, the growth is 106% (inactive).
As for `CCCNc1ccc(C2=NCCCN2)cc1`, the growth is 71.7% (inactive).
With `CC1(C(=O)O)NC(C(=O)O)Cc2c1[nH]c1ccccc21` (stereo not given), the growth is 91.8% (inactive).
As for `C#CC(C)(O)c1ccc(Cl)cc1` (stereo not given), the growth is 98% (inactive).
As for `CC(=O)c1ccc(C(C)(C)C)cc1`, the figure is 123% (inactive); as for `COC(=O)/C=C\C(=O)OC`, 104% (inactive); as for `COS(=O)(=O)c1ccc(Br)cc1`, 113% (inactive).
Consider `COc1cc2cc(OC(C)=O)c3cc4c(cc3c2c(OC)c1OC)OCO4`, for which the growth is 92.5% (inactive).
Take `CCCCC(CC)COC(C)=O` (stereo not given): the growth is 86.3% (inactive).
The value for `COc1nc(N)nc2c1ncn2C1OC(CO)CC1O` (stereo not given) was 114% (inactive); that for `COc1cc(C2NC(=O)C(C#N)=C(Nc3cccc(C)c3)S2)ccc1O` (stereo not given) was 112% (inactive).
As for `COc1cc(OC)c2ccc(=O)oc2c1`, the figure is 101% (inactive); as for `CCOC(=O)C1=C(Nc2ccc(Br)cc2)C(=O)N(CC)C1`, 90.9% (inactive); as for `Cc1nc2c(ccc3ccccc32)s1`, 115% (inactive).
As for `CC(=O)NC(N)=S`, the figure is 112% (inactive); as for `Cc1ncc(C#N)c(N)n1`, 87.1% (inactive).
